{"source": "PubChem BioAssay (NCATS)", "note": "Inconclusive results are not listed. Calls of active or inactive are those of the source. Calls follow the shape of the dose curve; as a rule, active = well fitted inhibition curve with a large enough effect; inconclusive = small, poorly fitted or top-dose-only effect; inactive = flat fitted curve, though single readings scatter.", "data": [{"test_system": "HEK293", "experiment": "Cytotoxic Profiling of Annotated Libraries Using Quantitative High-Throughput Screening (AID 1296008); also: nearly all actives have a fitted effect of over 60% in size; also: potency is read from the fitted curve at half-maximal effect; as to max response: % is scaled to controls: 0 for no effect and ±100 for the full control effect", "conditions": "Five cell lines viability, CellTiter-Glo ATP luminescence, 48-72 h; max response: stronger effect = lower value", "summary_of_the_method": "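Compounds were pin-transferred onto cells and incubated 48 or 72 hr at 37 degree Celsius, 95% humidity. CellTiter-Glo was added, plates sat 10 min at room temperature, then ATP-coupled luminescence was imaged as the viability read-out.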", "values": [{"compound": "CC(=O)OC1C(O)CC2(C)C(CCC(C)C23Cc2c(O)cc(CO)c(C=O)c2O3)C1(C)C", "note": "(stereo unspecified)", "max response": "-11.5% (inactive)"}, {"compound": "CC(C)c1cc(C(=O)N2CC[C@H](NC(=O)C3CC3)C2)n[nH]1", "max response": "-6.43% (inactive)"}, {"compound": "C[C@@H]1O[C@@H](O[C@@H]2[C@@H](O)[C@@H](O[C@]3(CO)O[C@H](CO)[C@@H](O)[C@@H]3OC(=O)/C=C/c3ccc(O)cc3)O[C@H](CO)[C@H]2OC(=O)/C=C/c2ccc(O)cc2)[C@H](O)[C@H](O)[C@H]1O[C@@H]1O[C@@H](C)[C@H](O[C@@H]2OC[C@](O)(CO)[C@H]2O)[C@@H](O)[C@H]1O", "outcome": "inactive"}, {"compound": "COC1C(CO)OC(n2cnc3c(=O)[nH]cnc32)C1O", "note": "(stereo unspecified)", "max response": "0.852% (inactive)"}, {"compound": "Oc1ccc2nc(CN3CCC(Cc4ccccc4F)CC3)[nH]c2c1", "max response": "-10.9% (inactive)"}, {"compound": "O=C(O)[C@H](Cc1ccc(Nc2nccc3ccncc23)cc1)NC1=C(Br)C(=O)C12CCCCC2", "max response": "-11.7% (inactive)"}, {"compound": "COC(=O)CC(O)CC(O)/C=C/c1c(C)ccc2c1C(O)CC(C)C2", "note": "(stereo unspecified)", "outcome": "inactive"}, {"compound": "COC(=O)C1=CO[C@@H](O[C@@H]2O[C@H](CO)[C@@H](O)[C@H](O)[C@H]2O)[C@H]2[C@@H]1C=C[C@@]21C=C([C@H](C)O)C(=O)O1", "max response": "-5.88% (inactive)"}, {"compound": "Cc1ccccc1-n1c([C@H](C)Nc2nc(N)nc3nc[nH]c23)nc2cccc(C)c2c1=O", "Potency": "16.4 µM (active)"}, {"compound": "COC(=O)c1c(C)cc(OC(=O)c2c(C)cc(OC)cc2OC)cc1O[C@@H]1O[C@H](CO)[C@@H](O)[C@H](O)[C@H]1O", "max response": "-0.971% (inactive)"}, {"compound": "COc1ccc(C[C@H](N)C(=O)N[C@@H]2[C@H](O)[C@H](n3cnc4c(N(C)C)ncnc43)O[C@@H]2CO)cc1", "Potency": "1.16 µM (active)"}, {"compound": "NC[C@@](O)(c1ccc(Cl)cc1)c1ccc(-c2cn[nH]c2)cc1", "Potency": "5.8 µM (active)"}, {"compound": "C=C(CCC1=C(C)[C@H]2[C@H](CC3[C@@H]4CC=C5C[C@@H](O)C[C@@H](O)[C@]5(C)C4[C@H](O)C[C@@]32C)O1)CO[C@@H]1O[C@H](CO)[C@@H](O)[C@H](O)[C@H]1O", "note": "(stereo partly specified)", "Potency": "1.37 µM (active)"}, {"compound": "O=C(CC1C(=O)Nc2ccccc21)OC[C@H]1O[C@@H](OCCc2ccc(O)cc2)[C@H](O)[C@@H](O)[C@@H]1O", "note": "(stereo partly specified)", "max response": "1.16% (inactive)"}, {"compound": "O=C(c1ccccc1)c1ccc2nc(NC(=O)c3csc(C4CCN(c5ncnc6ccsc56)CC4)n3)[nH]c2c1", "Potency": "5.17 µM (active)"}, {"compound": "C=C1C(=O)O[C@@H]2[C@H]1CCC(C)=C1CCC(=O)O[C@]12C", "Potency": "14.6 µM (active)"}, {"compound": "O=C(Nc1ccc(-c2ccncc2)cc1)N[C@H](CO)c1ccccc1", "max response": "-14.1% (inactive)"}, {"compound": "CC(=O)N1CCN(C(=O)Cc2ccc(Nc3ncc(F)c(Nc4ccc(C(=O)Nc5ccccc5Cl)cc4)n3)cc2)CC1", "Potency": "6.51 µM (active)"}, {"compound": "CC1(C)C2CC(OC3OC(COC4OCC(O)(CO)C4O)C(O)C(O)C3O)C1(C)CC2O", "note": "(stereo unspecified)", "max response": "-3.81% (inactive)"}, {"compound": "CCCC(=O)O[C@@H]1[C@@H]2[C@@H](OC(C)=O)[C@]3(C)C(=O)[C@H]4[C@@H](OC(C)=O)C(C)(C)C[C@H]4[C@]3(C)C(=O)[C@@]2(OC(C)=O)C[C@@H]1C", "max response": "3.97% (inactive)"}, {"compound": "COC(=O)C1=CO[C@@H](O[C@@H]2O[C@H](CO)[C@@H](O)[C@H](O)[C@H]2O)[C@@H]2C(COC(C)=O)=C[C@H](O)[C@H]12", "max response": "-2.65% (inactive)"}, {"compound": "C[C@H](CCC(=O)O)[C@H]1CC[C@H]2[C@@H]3C[C@H](O)[C@@H]4C[C@H](O)CC[C@]4(C)[C@H]3CC[C@]12C", "max response": "0.0594% (inactive)"}, {"compound": "COC(=O)N1CCC(n2ncc3c(N4CCOCC4)nc(-c4ccc(NC(=O)Nc5ccc(CO)cc5)cc4)nc32)CC1", "Potency": "0.058 µM (active)"}, {"compound": "N#Cc1ccc(-c2cnc3[nH]cc(NC(=O)c4cccnc4)c3c2)cc1", "Potency": "8.2 µM (active)"}, {"compound": "CC1=CC(=O)CC(C)(C)C1CCC(C)O[C@@H]1O[C@H](CO[C@@H]2OC[C@@H](O)[C@H](O)[C@H]2O)[C@@H](O)[C@H](O)[C@H]1O", "note": "(stereo partly specified)", "max response": "-8.79% (inactive)"}, {"compound": "CC1(C)C=CN2C(=O)C3=CCCN3C(=O)[C@@H]2C[C@@]12Nc1ccccc1C2=O", "max response": "-9.52% (inactive)"}]}]}
